Results on 15 compounds are retold here after ChEMBL document CHEMBL1157539, “Thousands of chemical starting points for antimalarial lead identification” (Nature, 2010).

Structures are written as SMILES.

The test relates to HepG2. Nature of the test: GSK_TCMDC: Percent inhibition of human HepG2 cell line. Test compounds present at 10uM. It is filed as functional.
As for `COc1ccc(-c2ccc(NC(=O)c3cccc(Cl)c3)cc2)cc1CN(C)CCN(C)C.O=C(O)C(F)(F)F`, the Inhibition is given as 22%. Take `COc1cc2c(cc1S(=O)(=O)c1ccc(NC(=O)c3cc4ccccc4s3)cc1)CCN(C)CC2`: the Inhibition turned out to be 21%.

In the case of `CC(C)c1sc(N2CCN(C)CC2)nc1C(=O)NCCc1ccc(Br)cc1.O=C(O)C(F)(F)F`, the Inhibition is given as 0%. `O=S(=O)(Nc1cccc(CCN2CCC(N3CCCCC3)CC2)c1)c1ccc(Oc2ccccc2)nc1` showed an Inhibition of 8%. The compound `CNC(=O)C1Cc2c([nH]c3c(C)cccc23)C2(N1)C(=O)Nc1ccc(OC(F)(F)F)cc12` (stereo not given) yielded an Inhibition of 0%. Turning to `O=C(Nc1ccc2c(c1)CCN2C1CCN(Cc2cccc(F)c2F)C1)c1ccco1` (stereo not given), the Inhibition was found to be 0%. In turn, `CC(C)n1cc(CN2CCCC(C(=O)Nc3cccc(-c4cc5ccccc5[nH]4)c3)C2)cn1` (stereo not given) registered an Inhibition of 34%.

With `Cc1ccc2c(N/N=C/c3ccccc3[N+](=O)[O-])cc(C)nc2c1`, the Inhibition worked out at 13%. Compound `Cc1c(CNCCCNc2nc3ccncc3[nH]2)sc(Br)c1Br.Cl` returned an Inhibition of 0%.

As for `CN(C)c1ccc(-c2csc(C(=O)NC3CCN(CCC(C)(C)C)C3)c2)cc1.O=C(O)C(F)(F)F` (stereo not given), the Inhibition is on record as 20%. The same measure for `COC(=O)Nc1nc2cc3c(cc2s1)OCCO3`: 0%. In the case of `CN(C)CCCNc1ncnc2c1[nH]c1ccc(Cl)cc12`, the Inhibition was found to be 2%.

`COc1ccc(N2CCN(c3nc(Nc4ccc(NC(C)=O)cc4)nc(N4CCCC4)n3)CC2)cc1` returned an Inhibition of 0%. In turn, `CC(C)CCN1CCC(Oc2ccc(NC(=O)c3cccs3)cc2Cl)CC1.O=C(O)C(F)(F)F` registered an Inhibition of 31%. The compound `Cc1nc2nc(N)nc(N)c2c(C)c1Cc1cccc(C#N)c1.Cl` showed an Inhibition of 64%.
